In paper PMC5540273 (PLoS ONE, 2017) one finds Kd data, which are given here for twelve compounds.
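Note: kd values determined as follow-up on hits from a single-replicate KINOMEscan panel screen.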

One experiment has as its system EPHB6.
With `COc1cc(Nc2nccc(N3CCC(NC(=O)C4COc5ccccc5O4)C3)n2)cc(OC)c1OC` (centres unmarked) [GSK1379761], the Kd came to 0.11 µM.
Consider `Nc1nccc2scc(-c3ccc4c(c3)CCN4C(=O)Cc3ccccc3)c12` [GSK2576924], for which binding was characterised by a dissociation constant (Kd) of 0.34 µM.
Turning to `COc1cc(Nc2nccc(N3CCC(NC(=O)C(C)c4ccc(Cl)cc4)C3)n2)cc(OC)c1OC` (centres unmarked) [GSK1379757], the Kd was found to be 0.1 µM.
Still for that read-out and setting: to `C[C@@H]1CC[C@H](C(=O)NC2CCCCC2)CN1c1cc(-c2ccc3c(N)n[nH]c3c2)nc(N)n1` [GSK2291363] belongs 0.049 µM.
`Cl.c1ccc(Cn2cnc3cc(Nc4ncnc5ccccc45)ccc32)cc1` [GW272142] showed a Kd of 0.51 µM. Against the preceding compound, the Kd is about 10-fold higher.

Another experiment relates to T1, GRK3.
T1 construct: gene ADRBK2
For `Nc1nccc2scc(-c3ccc4c(c3)CCN4C(=O)Cc3ccccc3)c12` [GSK2576924], the Kd was over 10 µM.
On the same count and under the same terms, to `Cc1nn2c(=O)cc(N3CCOCC3)nc2n1Cc1cccc(Cl)c1Cl` [GSK2342769] belongs over 10 µM; to `O=C(Nc1n[nH]c2nc(-c3ccccc3)c(Cl)cc12)C1CC1` [SB-734909], over 10 µM.

The subject of another experiment is GSK3A.
The compound `Nc1n[nH]c2nnc(-c3ccccc3)c(-c3ccccc3)c12` [GW554060] yielded a Kd of 0.3 µM.
Same read-out and setting: to `CCS(=O)c1ccc(-c2coc3ccc(-c4nnc(C)o4)cc23)cc1` (centres unmarked) belongs 0.26 µM; to `CCCC(=O)Nc1n[nH]c2ncc(-c3cccc4ccccc34)cc12` [SB-642057], 0.36 µM; to `COc1ccc(-c2coc3ccc(-c4nnc(SCc5cccc(C#N)c5)o4)cc23)cc1`, 0.15 µM.
Compound `O=C(Nc1n[nH]c2nc(-c3ccccc3)c(Cl)cc12)C1CC1` [SB-734909] gave a Kd of 0.39 µM. Against the preceding compound, the Kd is about 2.6-fold higher.
Same read-out and setting: to `O=C(Nc1n[nH]c2nc(-c3ccccc3)c(Br)cc12)C1CC1` [SB-708998] belongs 0.41 µM.
